Assay outcomes as filed in PubChem BioAssay.
The sample as a whole holds a higher share of hits than the screen did.
RECQ1 inh-1: qHTS Assay for Inhibitors of RecQ-Like Dna Helicase 1 (RECQ1); RECQ1 DNA unwinding, red fluorescence kinetic read; 240,000 compounds, 0.54% hits; Potency, µM (series often up to 57.3 µM), hits mostly inhibitors; also: nearly all actives have a fitted effect of over 30% in size
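RECQ1T1 50 nM; forked duplex (20 bp + 30-nt ss tails) 200 nM, ATP 2 mM final; pH 8.0, 2 mM MgCl2, 2.5 ug/ml poly(dI-dC); 15 min compound preincubation; discontinuous kinetic read over 2 h at RT.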
BLM inh: qHTS Assay for Inhibitors of Bloom's syndrome helicase (BLM). recombinant BLM DNA unwinding, fluorescence dequenching. Potency, µM (titrated, usually from 56.1 µM), most hits filed as inhibitors. 350,000 compounds, 0.2% hits. AID 2528, 2010; also: nearly all actives have a fitted effect of over 35% in size
TDP1 block: qHTS Assay for Inhibitors of Tyrosyl-DNA Phosphodiesterase (TDP1). Tyrosyl-DNA phosphodiesterase 1 (Homo sapiens), Q9NUW8. recombinant TDP1, AlphaScreen DNA substrate cleavage. Potency, µM (titrated, usually from 130 µM), actives largely listed as inhibitors. 350,000 compounds, 0.28% hits. AID 485290, 2010; also: nearly all actives have a fitted effect of over 40% in size
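Signal: AlphaScreen proximity between streptavidin donor and anti-FITC acceptor beads on intact substrate. Reaction: Tdp1 1 nM, substrate 15 nM final, 5 min RT after 15 min compound preincubation.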
L3MBTL1 block: qHTS Assay for the Inhibitors of L3MBTL1; Lethal(3)malignant brain tumor-like protein 1 (Homo sapiens), Q9Y468; AlphaScreen L3MBTL1–H3K9me1 peptide binding; Potency, µM (top dose mostly 57.1 µM), most hits filed as inhibitors; 230,000 compounds, 0.66% hits; also: nearly all actives have a fitted effect of over 60% in size
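L3MBTL1 50 nM + b-AHA-H3(1-15)K9me1 75 nM, 30 min RT; compound added, 30 min RT; streptavidin donor/Ni-chelate acceptor beads 10 ug/mL each final, 30 min RT dark; AlphaScreen read.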
APE1 inh: qHTS Assay for Inhibitors of the Human Apurinic/apyrimidinic Endonuclease 1 (APE1). DNA repair nuclease/redox regulator APEX1 (Homo sapiens), P27695. recombinant APE1, TAMRA/BHQ-2 abasic DNA cleavage fluorescence. Potency, µM (highest dose often 65.8 µM), most hits filed as inhibitors. 350,000 compounds, 0.35% hits; also: nearly all actives have a fitted effect of over 55% in size
Target sequence (P27695 whole entry, looked up): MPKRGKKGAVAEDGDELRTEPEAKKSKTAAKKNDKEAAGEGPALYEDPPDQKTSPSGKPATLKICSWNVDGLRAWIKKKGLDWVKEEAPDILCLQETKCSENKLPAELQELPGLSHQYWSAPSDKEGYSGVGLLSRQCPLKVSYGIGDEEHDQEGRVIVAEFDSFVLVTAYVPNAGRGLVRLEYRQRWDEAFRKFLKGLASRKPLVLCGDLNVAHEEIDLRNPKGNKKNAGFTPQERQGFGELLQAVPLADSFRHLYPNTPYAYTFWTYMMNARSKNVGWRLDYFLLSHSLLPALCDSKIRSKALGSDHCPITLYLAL
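Activity was derived from the fluorescence gain between first and third kinetic reads (60 s intervals, ex 525/em 598 nm) after 50 nM THF-abasic TAMRA/BHQ-2 duplex was added to 0.75 nM APE1 preincubated 15 min with compound.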
KDM4E inh: qHTS Assay for Inhibitors of Human Jumonji Domain Containing 2E (JMJD2E) | Lysine-specific demethylase 4E (Homo sapiens), B2RXH2 | JMJD2E catalytic domain, FDH-coupled NADH fluorescence (FDH is formaldehyde dehydrogenase) | Potency, µM (highest dose often 57.1 µM), actives largely listed as inhibitors | 230,000 compounds, 1.6% hits | AID 2147, 2009; active = well fitted inhibition curve with a large enough effect, not every such curve was filed as active; inconclusive = small, poorly fitted or top-dose-only effect, or another doubt; inactive = no such curve, though single readings can be large or run the other way; also: nearly all actives have a fitted effect of over 50% in size
Target sequence (B2RXH2 1-337 limits assumed): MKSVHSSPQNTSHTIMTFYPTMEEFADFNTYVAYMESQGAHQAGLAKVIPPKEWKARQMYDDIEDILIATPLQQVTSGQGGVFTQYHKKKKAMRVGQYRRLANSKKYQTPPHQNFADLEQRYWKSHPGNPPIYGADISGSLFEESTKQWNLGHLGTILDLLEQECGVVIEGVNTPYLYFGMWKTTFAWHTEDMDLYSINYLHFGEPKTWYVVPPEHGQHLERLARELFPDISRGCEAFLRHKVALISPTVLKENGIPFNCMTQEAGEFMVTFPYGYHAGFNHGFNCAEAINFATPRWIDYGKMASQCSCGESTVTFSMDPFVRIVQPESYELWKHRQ
RECQ1 inh conf: Confirmation qHTS Assay for Inhibitors of RecQ-Like Dna Helicase 1 (RECQ1); shares compounds with RECQ1 inh-1; RECQ1 helicase DNA unwinding, fluorescence; Potency, µM (highest dose often 229 µM), hits mostly inhibitors; 610 compounds, 28% hits; AID 2708, 2010; also: nearly all actives have a fitted effect of over 45% in size
RECQ1 ADP FP: Counterscreen for RECQ1 Inhibitors: ADP Fluorescence Polarization Displacement Assay; Potency, µM (titrated, usually from 228 µM), usual class: inhibitors; shares compounds with RECQ1 inh-1; ADP fluorescence polarization displacement counterscreen; 530 compounds, 27% hits; AID 2711, 2010; also: nearly all actives have a fitted effect of over 45% in size
RECQ1 inh-2: Confirmation qHTS Assay for Inhibitors of RecQ-Like Dna Helicase 1 (RECQ1) - Round 2 Cherry Picks; shares compounds with RECQ1 inh-1; recombinant RECQ1 DNA unwinding, red fluorescence; Potency, µM (series often up to 119 µM), hits mostly inhibitors; 1,100 compounds, 15% hits; also: nearly all actives have a fitted effect of over 50% in size
Numbers stand for hits; 0 = inactive; ? = inconclusive; - = not tested or not shown; ! = repeats disagree; [ ] = another dose, or the depositor's remark. Unless noted, calls follow the shape of the dose curve; as a rule, active = well fitted curve in the direction sought with a large enough effect; inconclusive = small, poorly fitted or top-dose-only effect, or another doubt; inactive = no such curve, though single readings can be large; an effect the other way counts as inactive or inconclusive.

SMILES	RECQ1 inh-1	BLM inh	TDP1 block	L3MBTL1 block	APE1 inh	KDM4E inh	RECQ1 inh-2	others
O=C(O)CN=C1CC(c2ccccc2)CC(=O)/C1=C(/O)CCCN1C(=O)c2ccccc2C1=O (stereo not given)	0	0	0	-	0	0	-	RECQ1 inh conf=?;RECQ1 ADP FP=0
Cc1cc(C)n2nc(C(=O)OCC(=O)c3cc(C)n(CC4CCCO4)c3C)nc2n1 (stereo not given)	0	0	0	0	0	0	-
CCCC1OC2CC3C4CCC5=CC(=O)C=CC5(C)C4C(O)CC3(C)[C@]2(C(=O)CO)O1 (stereo not given in full)	0	0	0	-	0	0	-
Cc1ccc(C(=O)c2c(C)oc3c2C(=O)C(=O)c2ccccc2-3)cc1	?	0	0	?	0	0	56µM
COc1ccc(C(=O)c2sc3nc(-c4ccc(F)cc4)ccc3c2N)cc1	-	0	-	-	-	-	-
COc1ccc(NC(=O)/C(C#N)=C/c2ccc(OCc3cc(=O)n4nc(C)sc4n3)cc2)cc1	-	0	0	-	-	-	-
COCCn1c(=O)c(-c2ccc(OC)cc2)nc2cnc(OCc3ccccc3)nc21	0	0	-	-	0	-	-
CCCN(CCC)S(=O)(=O)c1ccc(C(=O)Nc2ccc(OCC(=O)N3CCOCC3)cc2)cc1	0	0	0	-	0	0	-	RECQ1 inh conf=0;RECQ1 ADP FP=0
O=C(NCCc1ccccc1)c1cc(Sc2ccc(F)cc2F)nc2ccccc12	-	0	0	-	-	-	-
Cc1c(N)nc([C@H](CC(N)=O)NC[C@H](N)C(N)=O)nc1C(=O)N[C@H](C(=O)N[C@H](C)[C@@H](O)[C@H](C)C(=O)N[C@H](C(=O)NCCc1nc(-c2nc(C(=O)NCCCCN=C(N)N)cs2)cs1)[C@@H](C)O)[C@@H](O[C@@H]1O[C@@H](CO)[C@@H](O)[C@H](O)[C@@H]1O[C@H]1O[C@H](CO)[C@@H](O)[C@H](OC(N)=O)[C@@H]1O)c1cnc[nH]1	-	-	-	-	0	-	-
CC[C@H](C)[C@H](NC(=O)[C@H](CC(C)C)NC(=O)[C@@H](N)CO)C(=O)NCC(=O)N[C@@H](CCCN=C(N)N)C(=O)N[C@@H](CC(C)C)C(=O)O	0	0	0	-	0	-	-
Cc1cc(C)n2nc(C(=O)OCC(=O)c3cc(C)n(C)c3C)nc2n1	?	0	-	?	0	0	?
CCn1c(SCC(=O)c2cc(C)n(CC3CCCO3)c2C)nc2ccccc21 (stereo not given)	40µM	0	0	0	0	0	0
Cc1cc(C(=O)CSc2nnc(-c3ccco3)o2)c(C)n1CC1COc2ccccc2O1 (stereo not given)	31.6µM	0	0	0	?	?	0
COc1cccc(CNC(=O)C2CCN(Cc3cc4ccccc4n3Cc3ccc(C)cc3)CC2)c1	-	0	0	-	-	-	-
COc1ccc(C(=O)Nc2ccccc2C(=O)OCc2cc(=O)n3c4c(sc3n2)CCCC4)cc1	-	0	0	-	-	-	-
Cn1nnnc1SCC(=O)NCc1ccco1	0	0	0	0	0	0	-
CC(C)(C)c1ccc(-c2nnc(SCCC#N)n2C2CCCC2)cc1	14.1µM	0	0	0	0	0	0	RECQ1 inh conf=0;RECQ1 ADP FP=0
CCOC(=O)Cn1c(=O)n(CC2CCCO2)c2nc(-c3ccccc3F)nc(C(N)=O)c21 (stereo not given)	-	0	0	-	-	-	-
CCOC(=O)CCN1C(=O)[C@H]2[C@@H]3[C@H](O)[C@H](O)CC(=O)[C@H]3CC[C@H]2C1=O	0[11.5 µM]	0[12.4 µM]	0[21 µM]	-	0[12.4 µM]	-	-
S=C(NCCSCc1c(Cl)cccc1Cl)Nc1ccccc1	12.6µM	0	0	0	0	0	-	RECQ1 inh conf=0;RECQ1 ADP FP=0
O=C(O)CCCCCn1c(SCc2cc(=O)n3cc(Cl)ccc3n2)nc2ccsc2c1=O	0	0	0	0	0	0	-	RECQ1 inh conf=?;RECQ1 ADP FP=?
CCN(CC)c1ccc(NC(=O)CCCOc2cccc(C)c2)cc1	0	0	0	-	0	0	-
COc1ccccc1NC(=O)Cn1c(=O)n(-c2cccc(Cl)c2)c(=O)c2c1c1cc(C)ccc1n2C	-	0	0	-	-	-	-
Cc1ccc(OCC(O)CNC(=O)c2ccccc2C(=O)O)cc1 (stereo not given)	0	0	0	0	0	0	-	RECQ1 inh conf=0;RECQ1 ADP FP=0
SMILES	RECQ1 inh-1	BLM inh	TDP1 block	L3MBTL1 block	APE1 inh	KDM4E inh	RECQ1 inh-2	others
CCN(CC)C(=O)CC(c1ccc(OC)cc1)c1c(OC)cc(OC)c2c(-c3ccccc3)cc(=O)oc12 (stereo not given)	20µM	0	17.8µM	-	?	-	?
O=C(CSc1nc2ccccc2c(=O)[nH]1)c1ccc(O)c(O)c1	8.91µM	0	0	0[11.4 µM]	?	25.1µM	15.8µM	RECQ1 inh conf=?;RECQ1 ADP FP=?
COc1ccc(C2=Nn3c(nnc3-c3ccccc3C(F)(F)F)SC2)cc1OC1CCCC1	-	-	-	-	0	-	-
CCCCCCCCCCCCCCCC(=O)NCCc1ccc(O)c(O)c1	0	0	0	-	?	0	-
CCCCC/C=C/C=C1/C(=O)C=C[C@@H]1C/C=C\CCCC(=O)O	35.5µM!	0	17.8µM!	-	?	0	?
COC(=O)c1ccccc1-c1ccc(/C=N/NC(=O)c2cc3ccccc3o2)o1	0	0	0	0	0	?	-
N#C/C=C(/N)c1ccc(Br)cc1	?	0	0	0	0	0	0
O=c1c2ccccc2sc2nc(C3CCCCC3)n(Cc3ccco3)c(=O)c12	0	0	0	-	0	0	-
COc1cc(CNc2ccc(N3CCCC3)cc2)ccc1OCc1ccccc1F	0	0	0	?	0	0	-
CC1=NN(c2ccc(N)cc2)C(=O)C1	?	0	0	-	?	?	0
Cc1cc(/C=N/Nc2ccc([N+](=O)[O-])cn2)c(C)n1-c1ccc(C(=O)O)cc1	17.8µM	?	-	-	?	0	-	RECQ1 inh conf=?
N/C(=N\OC(=O)c1ccc(F)cc1)c1ccc(Br)cc1	0	0	0	0	0	0	-
COc1ccc(OC)c(C2=Nn3c(nnc3-c3ccccc3C)SC2)c1	0	0	0	-	0	-	-
Cc1cc(O)ccc1N=Cc1c(C(F)(F)F)[nH][nH]c1=O	8.9µM	0	0	0	0	0	0	RECQ1 inh conf=0;RECQ1 ADP FP=6.3µM
CN=C1CC(C)(C)CC(=O)/C1=C(/O)CCCN1C(=O)c2ccccc2C1=O	0	0	0	-	0	0	-
Cc1cccc(NC(=O)C2CCCN(S(=O)(=O)c3cnc[nH]3)C2)c1C (stereo not given)	-	0	0	-	-	-	-
CCCCC1=CC2=C(c3ccco3)C(=O)C(C)(OC(=O)c3ccc(OC)cc3)C(=O)C2=CN1CCCCO (stereo not given)	0[11.5 µM]	0[12.4 µM]	0[12.3 µM]	-	0[12.4 µM]	0[11.4 µM]	-
